Records with an inconclusive call do not appear. Calls of active or inactive are those of the source. The call rests on the fitted dose curve; in most records, active means well fitted inhibition curve with a large enough effect; inconclusive means small, poorly fitted or top-dose-only effect; inactive means flat fitted curve, though single readings scatter.
Molecular target: Glutathione peroxidase 1 (Homo sapiens) (UniProt P07203)
Assay: Primary qHTS Assay for Inhibitors of Recombinant Selenoprotein Glutathione Peroxidase 1 (GPX1) (AID 1845191); further: nearly all actives have a fitted effect of over 65% in size
Details: recombinant GPX1, GR-coupled NADPH fluorescence, 15 min; series mostly up to 48.8 µM; activity, negative = inhibition: at the top concentration
How it was run: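 GR-coupled readout: NADPH consumption tracked by fluorescence, ex 340/em 450 nm, at t=0 and after 15 min at RT. Final mix 10 nM GPX1, 1 mM GSH, 0.5 mM CHP, 0.5 mM NADPH, 100 nM GR, 0.01% BSA, following 30 min enzyme–compound preincubation.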
On the % scale 0 is the no-effect control and ±100 the full control effect.

Sequence of Glutathione peroxidase 1 (Homo sapiens) (P07203 whole entry, looked up): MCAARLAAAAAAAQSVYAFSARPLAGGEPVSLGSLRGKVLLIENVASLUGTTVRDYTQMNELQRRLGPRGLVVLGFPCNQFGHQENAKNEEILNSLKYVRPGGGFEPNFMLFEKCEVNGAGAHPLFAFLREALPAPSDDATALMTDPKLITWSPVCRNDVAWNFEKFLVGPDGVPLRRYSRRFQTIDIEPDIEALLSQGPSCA

Row | Compound | outcome | activity, negative = inhibition | Potency
1 | C[C@H](CCC(=O)O)[C@H]1CC[C@H]2[C@@H]3[C@H](O)C[C@@H]4C[C@H](O)CC[C@]4(C)[C@H]3CC[C@]12C | inactive |  | 
2 | C=C1CCC2(OC1)OC1CC3C4CC=C5CC(O)CC(O[C@@H]6OC[C@@H](O)[C@H](O)[C@H]6O)C5(C)C4CCC3(C)C1(O)C2C (stereo partly drawn) |  | -0.859% [at 15.3 µM] (inactive) | 
3 | CC/C=C/CC1=C(CCCCCCCC(=O)O)CCC1=O |  | 1.68% (inactive) | 
4 | CCn1cc(C2=NOC(C(=O)Nc3c(C)n(C)n(-c4ccccc4)c3=O)C2)c(C)n1 (stereo not drawn) |  | 2.41% (inactive) | 
5 | CC(C)C1=CC2=CCC3[C@](C)(CCC[C@@]3(C)C(=O)O)C2CC1=O (stereo partly drawn) |  | -12.6% [at 27.7 µM] (inactive) | 
6 | C=C(C)C(C)C1OC23CC4(CO2)C(CCC2C5(C)CCC(OC6OCC(O)C(OC7OC(CO)C(O)C(OC8OCC(O)C(O)C8O)C7O)C6OC6OC(CO)C(O)C6O)C(C)(C)C5CCC24C)C3C(C)(O)C1OC(C)=O (stereo not drawn) | inactive [at 15.3 µM] |  | 
7 | COc1ccccc1-n1c(SCC(=O)Nc2nc3ccc(C)cc3s2)nc2c(c1=O)SCC2 | inactive [at 27.7 µM] |  | 
8 | C/C=C/C=C/C(CC(=O)O)Nc1ccc(C=O)cc1 (stereo not drawn) |  | -16.9% (inactive) | 
9 | CC1=CC(=O)OC(C)(CC(C)(O)C(=O)O)C1 (stereo not drawn) |  | 0.254% (inactive) | 
10 | COc1cc(CCc2ccccc2)c(C(=O)O)c2c1CC(C(C)(C)O)O2 (stereo not drawn) |  | -9.77% [at 27.7 µM] (inactive) | 
11 | COc1cc(/C=C/C(=O)OC2[C@H](O)CC(O)(C(=O)O)C[C@H]2O)ccc1O (stereo partly drawn) |  | -10.6% [at 27.7 µM] (inactive) | 
12 | C/C(=C\CO)CC/C=C(\C)C(=O)O[C@H]1[C@H](OC2OC=C(C(=O)O)C3CCC(C)(O)C23)O[C@H](CO)[C@@H](O)[C@@H]1O (stereo partly drawn) |  | 0.196% [at 27.7 µM] (inactive) | 
13 | O=C(NCC(=O)N1CC[C@H](NC2CCC(O)(c3ccc(-c4ncccn4)cn3)CC2)C1)c1cccc(C(F)(F)F)c1 (stereo partly drawn) |  |  | inactive

Reference: PubChem BioAssay (NCATS)
